From PubChem BioAssay AID2551 (National Center for Advancing Translational Sciences (NCATS), 2010)
Among all 310,000 compounds or so, about 17,000 (5.5%) were called active. A call without a number means that no potency is given here. Another 11% or so got no clear call; they are omitted. Calls come from the whole dose curve; as a rule, active = well fitted inhibition curve with a large enough effect; inconclusive = small, poorly fitted or top-dose-only effect, or effect the other way; inactive = no such curve, though single readings can be large or run the other way. The sample as a whole holds a higher share of actives than the screen did.

Target: Nuclear receptor ROR-gamma (Mus musculus) (UniProt P51450)
Test: qHTS for inhibitors of ROR gamma transcriptional activity; note: nearly all actives have a fitted effect of over 60% in size
Details: Drosophila S2 Gal4-RORgamma UAS-luciferase reporter, 20 h; series mostly up to 53.6 µM
Method in brief: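 Stable Schneider cell line, Gal4 DNA-binding domain fused to ROR gamma, UAS-luciferase. Cmpd 1 hr RT → CuSO4 700 uM final → 20 hr RT → luciferase reagent 10 min → luminescence.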
Potency is the fitted concentration of half-maximal effect.

Sequence of Nuclear receptor ROR-gamma (Mus musculus) (P51450 whole entry, looked up): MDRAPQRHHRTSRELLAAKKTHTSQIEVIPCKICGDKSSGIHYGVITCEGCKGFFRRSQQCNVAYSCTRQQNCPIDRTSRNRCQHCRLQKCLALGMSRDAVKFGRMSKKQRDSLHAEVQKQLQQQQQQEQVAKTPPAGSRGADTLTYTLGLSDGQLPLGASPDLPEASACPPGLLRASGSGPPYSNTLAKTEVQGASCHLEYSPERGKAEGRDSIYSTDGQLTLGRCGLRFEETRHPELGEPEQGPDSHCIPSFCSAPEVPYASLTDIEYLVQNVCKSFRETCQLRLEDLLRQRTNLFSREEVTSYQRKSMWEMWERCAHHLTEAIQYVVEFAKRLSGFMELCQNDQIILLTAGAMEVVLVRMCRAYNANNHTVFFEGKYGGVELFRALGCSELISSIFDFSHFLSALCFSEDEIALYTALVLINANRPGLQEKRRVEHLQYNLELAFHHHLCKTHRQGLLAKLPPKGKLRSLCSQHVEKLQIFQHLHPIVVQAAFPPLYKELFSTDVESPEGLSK

SMILES | Potency
Cc1cc(=O)oc2c3c(cc(OCC(=O)NCCC(=O)N[C@@H](C)C(=O)O)c12)OC(C)(C)CC3 | inactive
Oc1c(CN2CCN(c3ccc(F)cc3)CC2)cc(Cl)c2cccnc12 | 0.562 µM (active)
C=CCOc1ccc(/C=N/n2cncn2)cc1OC | inactive
COC(=O)c1c(NC(=O)C2CC(C)=C(C)CC2C(=O)O)sc2c1CCCCC2 (stereo unspecified) | inactive
O=C(Nc1ccc2c(c1)OCCO2)c1cnccn1 | inactive
CCCNC(=O)COc1coc(CN2CCN(Cc3ccccc3)CC2)cc1=O | inactive
O=C(CCC(=O)c1cccs1)NCc1ccccc1 | inactive
COc1ccc(/C=C/c2c(-c3cccc(C)c3)oc3ccc(-c4ccc5c(c4)OCO5)cc23)cc1 | inactive
COc1ccc([N+](=O)[O-])cc1NCC(=O)c1ccc(C)cc1 | inactive
CN1CCN(C(=O)C(=O)c2cn(CC(=O)N3CCCC3)c3ccccc23)CC1 | inactive
CCS(=O)(=O)NCCc1ccc(OC)c(OC)c1 | 11.2 µM (active)
CN1CCN(Cc2c(C(=O)N3CCc4ccccc4C3)nc3ccc(Cl)cn23)CC1 | inactive
Cc1ccc(NC(=O)C2CC2c2ccccc2)cc1 (stereo unspecified) | inactive
COc1ccc2c(c1)C(NS(=O)(=O)OCC(Cl)(Cl)Cl)CCC2 (stereo unspecified) | inactive
O=C(NC(=S)Nc1cccc2c(O)cccc12)c1cccc(Br)c1 | 11.2 µM (active)
Cc1ccc(OCC(=O)NC(C)c2ccccc2)c([N+](=O)[O-])n1 (stereo unspecified) | inactive
COc1cc2c(C(=O)N(C)c3cc(Cl)ccc3OC)cn(C)c(=O)c2cc1OC | inactive
Cc1ccc(NC(=O)CSc2nnc(CNC(=O)c3ccccc3F)o2)cc1Cl | inactive
Cc1cc2oc(=O)cc(CN(C)Cc3ccc(OC(F)F)cc3)c2cc1Cl | inactive
CCc1ccc(CN(C)Cc2nc(Cc3ccccc3)no2)nc1 | 11.2 µM (active)
CC1C(=O)N(Cc2ccccc2)c2ccccc2N1C(=O)c1ccccc1 (stereo unspecified) | inactive
CCCOc1ccc(C(=O)NCCc2ccccc2)cc1 | 11.2 µM (active)
CSCC[C@H](NC(=O)N1CCn2c1nc1ccccc12)C(=O)NCc1ccc2c(c1)OCO2 | inactive

SMILES | Potency
Cc1cccc(-c2c(NC(=O)c3ccco3)oc3ccc(Cl)cc3c2=O)c1 | inactive
Cc1ccccc1CN1CCC(C(=O)Nc2ccc(Oc3cccnc3)cc2)CC1 | inactive
COc1cc(C(C(=O)NC2CCCC2)N(Cc2ccccc2)C(=O)c2snc(C(N)=O)c2N)ccc1O (stereo unspecified) | inactive
Cc1c(C(=O)NC(C)C2CC3CCC2C3)cccc1[N+](=O)[O-] (stereo unspecified) | inactive
[2H]C(CCOS(N)(=O)=O)c1ccccc1 (stereo unspecified) | inactive
Cc1ccc(C(=O)NCCN2CCOCC2)cc1C | inactive
Cc1ccc(S(=O)(=O)N2CCOCC2)cc1C(=O)NCc1ccc(F)cc1 | inactive
CCc1nn(CCCC(=O)Nc2ccc(C)c(C)c2)c(=O)c2cc3occc3n12 | inactive
CN(C)c1ccc(S(=O)(=O)NCC(=O)NCC2CCCCC2)cc1[N+](=O)[O-] | inactive
O=C(CN1C(=O)COc2ccc(Cl)cc21)N1CCOCC1 | inactive
CNC(=O)C(NC(=O)c1ccccc1)=C(C)C | inactive
CN(C)CCCN(C(=O)c1ccc(S(=O)(=O)N2CCCCCC2)cc1)c1nc2ccc(Br)cc2s1 | 2.82 µM (active)
Cc1cccc(C(=O)NNC(=O)c2cccc([N+](=O)[O-])c2)c1 | inactive
Fc1ccc2nc(Nc3nc4c(s3)CCCC4)sc2c1 | 3.16 µM (active)
Cc1cc2oc(=O)cc(CN3CCN(Cc4ccccc4)CC3)c2cc1C | inactive
FC(F)(F)c1nnc2c3ccccc3c(Cl)nn12 | inactive
Cc1ccc(C2CCN(C(=S)Nc3cccc(Cl)c3)C2)cc1 (stereo unspecified) | 10 µM (active)
Cc1c(C(=O)N2CCCC2)c(S(=O)(=O)NCC(C)c2ccccc2)c(C)n1C (stereo unspecified) | inactive
Cc1cc(C)cc(NC(=S)NCc2ccc(F)cc2)c1 | 2.51 µM (active)
COc1cc(/C=C/C2=CC(C)(C)NC(=S)N2)cc(OC)c1OC | 3.55 µM (active)
COc1ccc(O)c(C=Nc2cc(C)on2)c1 | inactive
Cc1ccc(NC(=S)NCCc2ccc(Cl)cc2)c(C)c1 | 2.82 µM (active)
COc1ccc(N2C(=O)CC(Sc3n[nH]c(-c4ccc(C)cc4)n3)C2=O)cc1 (stereo unspecified) | 20 µM (active)

SMILES | Potency
COc1ccc(CCNC(=O)CCCCCNC(=O)N2CCn3c2nc2ccccc23)cc1OC | inactive
COc1ccc(NC(=S)N2CCC(NC(=O)c3cccc(F)c3)CC2)cc1 | inactive
Cn1nccc1C(=O)N1CCCC(C(=O)c2ccc(Oc3ccccc3)cc2)C1 (stereo unspecified) | inactive
Cc1ccc(N2C(=O)S/C(=C/c3cn(C)c4ccccc34)C2=O)cc1 | inactive
Cc1ccc(N(NC(=O)C(C)(C)O)C(=O)c2ccccc2)cc1C | inactive
O=C(Nc1ccc(N2CCCC2=O)cc1)c1cncc(Br)c1 | inactive
O=C(N/N=C/c1ccc(Br)o1)c1cncc(Br)c1 | 5.62 µM (active)
COc1ccc(Cl)cc1C(=O)NNC(=O)c1nc2nc(C)cc(C)n2n1 | inactive
Cc1ccc(S(=O)(=O)N(CCCN(C)C)Cc2ccc3c(c2)OCO3)cc1 | inactive
N#C/C(=C/c1ccc(-c2ccccc2[N+](=O)[O-])o1)C(=O)NCCN1CCCCC1 | inactive
O=C(c1cnn(-c2ccc(Cl)cc2)c1)c1ccccc1O | inactive
Cc1cc(OCC(=O)NCC(O)c2ccccc2)c2c(C)c(C)c(=O)oc2c1 (stereo unspecified) | inactive
O=C(O)CC(c1ccccc1F)N1Cc2ccccc2C1=O (stereo unspecified) | inactive
CCn1c(SCC(=O)NC2=NCCS2)nnc1C(C)NC(=O)c1ccccc1F (stereo unspecified) | inactive
CC(=O)c1cccc(NC(=O)CN2C(=O)c3cccnc3Oc3ccc(Cl)cc32)c1 | inactive
Cc1ccccc1OCC(=O)NNC(=O)c1cc(S(=O)(=O)N(C)C)ccc1N1CCCC1 | inactive
O=C(Nc1ccc(-c2cscn2)cc1)C1CCCN(Cc2ccc(CO)o2)C1 (stereo unspecified) | inactive
CCC(C(=O)NC1CCCC1)N(C(=O)Cn1nnc(-c2ccc(C)o2)n1)c1ccc(OC)c(OC)c1 (stereo unspecified) | inactive
CCOC(=O)c1cc(C)nc(S(C)(=O)=O)c1C#N | 8.91 µM (active)
Cc1ccc(C(=O)Nc2ccc(NC(=O)c3cccs3)cc2)c(C)c1 | inactive
Cc1ccccc1-n1c(C)cc(/C=N/NC(=O)c2ccc(CN3CCOCC3)cc2)c1C | 10 µM (active)
Cc1occc(=O)c1OCc1ccc(F)cc1 | inactive
C[N+](C)(C)CCNC(=O)c1cc[n+](Cc2ccccc2)c(/C=N/O)c1 | inactive

SMILES | Potency
COc1ccc(-c2nc3ccccc3c(=O)n2CCc2ccc(O)cc2)cc1 | inactive
CC(C)c1ccc(NC(=O)[C@@H](NC(=O)N2CC(=O)Nc3ccccc32)C(C)C)cc1 | inactive
CC(C)[C@@H]1COC(c2cccc(C3=N[C@H](C(C)C)CO3)c2)=N1 | inactive
CCCCSCCCNC(=O)C1CCC(CNS(=O)(=O)c2ccc(NC(C)=O)cc2)CC1 (stereo unspecified) | inactive
Cc1cc(=O)oc(C)c1C(=O)N1CCCCC1 | inactive
O=C(CCc1n[nH]c(=O)[nH]c1=O)N/N=C/c1ccc(Br)o1 | inactive
COc1cccc(Cn2c(=O)c(C)nc3cnc(Oc4ccccc4)nc32)c1 | inactive
CC(=O)Nc1ccc(S(=O)(=O)NC2Cc3ccccc3C2)cc1 | inactive
COc1ccc(OCCCCN2CCC(C)CC2)cc1 | inactive
COCCNc1ncnc2c1nc1n2CCCC1 | inactive
O=C(O)CCCCCCCCc1cn(CN2C(=O)c3ccccc3C2=O)nn1 | inactive
Cc1ccc(C(=O)Nc2nnc(-c3cccs3)s2)cc1C | inactive
CCCc1nn(C)c2c(=O)[nH]c(-c3cc(S(N)(=O)=O)ccc3OCC)nc12 | inactive
CCOC(=O)N1CCN(C(=O)c2cn(C)c3ccc(S(=O)(=O)N(CC)CC)cc3c2=O)CC1 | inactive
CCN(CC)CCN1C(=O)C2C(C(=O)Nc3ccc(Br)cc3)C3C=CC2(O3)C1C(=O)NC1CCCCC1 (stereo unspecified) | inactive
C=CCn1c(CNS(=O)(=O)c2ccc(Br)cc2)nnc1SC | inactive
O=C1N=C(N2CCc3ccccc3C2)S/C1=C\c1ccc(O)cc1 | 1.12 µM (active)
COc1cccc(NC(=O)NCc2ccc(F)cc2)c1 | inactive
CN(C)CCN(C(=O)C1CCCCC1)c1nc2cc3c(cc2s1)OCO3 | inactive
CC(=O)NS(=O)(=O)c1ccc(N/C(N)=N/c2nc(C)cc(C)n2)cc1 | inactive
N#Cc1c(Cl)nc(-c2cccnc2)nc1-c1ccccc1 | inactive
CC(C)=C(NC(=O)c1ccco1)C(=O)NCCc1nc2ccccc2[nH]1 | inactive
O=C(O)CCCc1ccccc1 | inactive

SMILES | Potency
CCn1cc(/C=C(\NC(=O)c2ccc(C)cc2)C(=O)NCCN2CCOCC2)c2ccccc21 | inactive
COc1ccc(NC(=O)CCn2ccnc2)c(OC)c1 | inactive
C=CCn1c(C)cc(C2=NNC(=NCC)SC2)c1C | 0.562 µM (active)
Cc1cccc(C(=O)Nc2ccccc2C(=O)NCc2cccnc2)c1 | inactive
Cc1c(NC(=O)CSCc2ccccc2)cccc1C(=O)O | inactive
Cc1cccc(C(=O)Nc2nnc(S(=O)(=O)N3CCCCCC3)s2)c1 | inactive
Cc1n[nH]c(=O)n1-c1ccc(Oc2ccccc2)cc1 | 2.82 µM (active)
C=CCNC(=O)c1ccccc1SCc1c(C)noc1C | inactive
Cc1ccsc1C(=O)OCC(=O)c1cc(C)n(CC2CCCO2)c1C (stereo unspecified) | 3.98 µM (active)
Cc1cc(NC(=O)[C@H](C)NC(=O)c2ccco2)ccc1Br | inactive
CCc1cccc(C)c1N1C(=O)CN(Cc2ccccc2)C1=S | inactive
CC1CCCCC1NC(=O)c1cn(C)c2ccc(S(=O)(=O)N3CCOCC3)cc2c1=O (stereo unspecified) | inactive
Cc1ccnc(NS(=O)(=O)c2ccc(NC(=O)c3oc4ccccc4c3C)cc2)n1 | inactive
CCCC(=O)N1CCN(c2nnc(-c3ccc(C)cc3)c3ccccc23)CC1 | inactive
CN(C)C(=O)CCC(=O)N1CCCCC1C(=O)Nc1ccc(Oc2ccccc2F)cc1 (stereo unspecified) | inactive
O=S(=O)(Oc1ccccc1C(=S)N1CCOCC1)c1ccc(Cl)cc1 | inactive
COC(=O)CSc1nccc(-c2cccs2)n1 | inactive
Cc1ccc2nc(-c3ccc(NC(=O)CN(C)S(=O)(=O)c4ccccc4)cc3)sc2c1 | 2 µM (active)
COC(=O)c1ccc2c(=O)n(CC3CCCO3)c(=S)[nH]c2c1 (stereo unspecified) | 2.82 µM (active)
